# High-throughput results as filed in PubChem BioAssay.
# Sm TGR inh = qHTS Assay for the Inhibitors of Schistosoma Mansoni Peroxiredoxins; Schistosoma mansoni thioredoxin glutathione reductase (TGR), Q962Y6; purified TGR, DTNB reduction, TNB absorbance 405 nm; Potency, µM (top dose mostly 114 µM), inactives show at the highest dose activity change, negative = inhibition, usual class: inhibitors; 3% of 360,000 active; also: nearly all actives have a fitted effect of over 60% in size
#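 Kinetic colorimetric format: TGR-catalysed, NADPH-driven DTNB reduction monitored via TNB absorbance. Enzyme dispensed at 20 nM; compound exposure 15 min at room temperature before reaction start.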
# AmpC inh no detg = qHTS Inhibitors of AmpC Beta-Lactamase (assay without detergent); 0.52% of 330,000 active; Potency, µM (doses to about 57.1 µM), inactives show at the highest dose activity change, negative = inhibition, actives largely listed as inhibitors; AmpC nitrocefin hydrolysis, absorbance 480 nm, 0.0001% Triton; AID 485341, 2010; P00811;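 also: plate controls were no compound for no effect and no enzyme for full effect; nearly all actives have a fitted effect of over 20% in size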
# Target sequence (P00811 whole entry, looked up): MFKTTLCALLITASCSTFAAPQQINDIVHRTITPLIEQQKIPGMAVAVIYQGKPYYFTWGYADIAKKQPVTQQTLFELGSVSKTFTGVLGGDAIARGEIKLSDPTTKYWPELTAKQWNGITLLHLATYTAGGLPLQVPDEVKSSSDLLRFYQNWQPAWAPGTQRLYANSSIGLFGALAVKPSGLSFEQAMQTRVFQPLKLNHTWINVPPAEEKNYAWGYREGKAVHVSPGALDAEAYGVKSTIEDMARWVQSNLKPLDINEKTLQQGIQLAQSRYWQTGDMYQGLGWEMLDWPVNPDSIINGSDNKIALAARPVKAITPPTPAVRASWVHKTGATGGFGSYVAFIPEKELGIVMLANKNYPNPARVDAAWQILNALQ
#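 20 mM phosphate pH 7.0 + 0.01% (detergent screen) or 0.0001% Triton X-100; 5.3 nM AmpC reagent; cpd preinc 15 min RT; nitrocefin (800 uM stock) to start; A480 q20 s × 4 min; Activity was normalised to no-enzyme and no-compound control wells.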
# AmpC detergent = qHTS Inhibitors of AmpC Beta-Lactamase (assay with detergent) | P00811 | AmpC hydrolysis of nitrocefin, absorbance 480 nm, 0.01% Triton | AID 485294, 2010 | 0.041% of 370,000 active | Potency, µM (highest dose often 114 µM), without a hit: at the highest dose activity change, negative = inhibition, actives largely listed as inhibitors;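 also: 0% = no-compound wells and -100% = no-enzyme wells; nearly all actives have a fitted effect of over 25% in size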
#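 AmpC (5.3 nM in the dispensed reagent) in 20 mM phosphate pH 7.0 with 0.01% (detergent screen) or 0.0001% Triton X-100 was preincubated with compounds for 15 min at room temperature. Nitrocefin was then added from an 800 uM solution, and hydrolysis was followed at 480 nm.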
# Numbers without * were called inactive; ? = inconclusive; . = no result given; [ ] = another dose, or the depositor's remark. Sampled rows, rich in hits. Any-hit rate of the full collection: about 3.3%. Calls follow the shape of the dose curve; as a rule, active = well fitted curve in the direction sought with a large enough effect; inconclusive = small, poorly fitted or top-dose-only effect, or another doubt; inactive = no such curve, though single readings can be large; an effect the other way counts as inactive or inconclusive. Unless noted, % is scaled to controls: 0 for no effect and ±100 for the full control effect; potency is read from the fitted curve at half-maximal effect.
SMILES,Sm TGR inh,AmpC inh no detg,AmpC detergent
COc1ccccc1NC(=O)c1nn(-c2ccc(Cl)cc2)ccc1=O,-10%,-12%,2%
CCOc1cc(CNC(=O)c2ccc3nc(C(C)C)oc3c2)cc(OCC)c1OCC,15%,.,0%
CC(=O)N1CCc2c(sc3c2c(=O)n(-c2ccccc2)c(=O)n3CC(=O)c2ccc(F)cc2)C1,6%,.,23%
Cc1cc(Sc2nc(N)ncc2[N+](=O)[O-])ncn1,2.2µM*,-22%,0%
Cc1ccc(C(=O)CSc2nc(C)cc(=O)[nH]2)cc1,1%,-20%,0%
NS(=O)(=O)c1cccc(NC(=O)COC(=O)Cc2ccc(S(=O)(=O)N3CCCCC3)s2)c1,-18%,32µM*,-5%
CCOc1ccc(N2CC(NS(=O)(=O)c3cccs3)CC2=O)cc1 (configuration not stated),-24%,-15%,?
COc1ccc(C2CC(=O)c3cc(-c4nc(-c5cccc([N+](=O)[O-])c5)cs4)c(=O)n(-c4cccc(C)c4)c3C2)cc1 (configuration not stated),3%,.,24%
CC(C)(C)NC(=O)CCCCCCCC(=O)NC(C)(C)C,0%,14%,-9%
Cc1ccc(CNC(=O)c2ccc(CSCc3ccc(Cl)cc3)o2)cc1,40µM*,.,10%
COc1ccc(NC(=O)Cn2cnc3c(oc4ccccc43)c2=O)cc1OC,-2%,.,4%
CCCN(CC(=O)Nc1ccccc1C)C(=O)COC(=O)CSc1ccc([N+](=O)[O-])cc1,-4%,-6%,?
O=C(Cn1c(=O)n(Cc2ccco2)c(=O)c2sc3ccccc3c21)Nc1ccc(F)cc1F,6%,.,8%
Cc1ccc(S(=O)(=O)Cc2nc(-c3ccc(C(=O)NCCCOC(C)C)cc3)oc2C)cc1,-35%,.,22%
CCOc1ccccc1NC(=O)CC1Nc2ccccc2NC1=O (configuration not stated),?,-29%,9%
Cc1c(Cl)cccc1NC(=O)CN1C(=O)COc2ccc(S(=O)(=O)N3CCCCCC3)cc21,-1%,.,3%
CCOC(=O)C(=O)NCc1ccc(/C=C2/N=C(C)C(C(=O)OCC)=C2O)o1,32µM*,-24%,-3%
COc1ccc(OC)c(NC(=O)N2CCC3(CC2)Oc2ccccc2C(=O)N3Cc2ccccc2F)c1,13%,.,23%
Cc1cccc(-c2noc(CCC(=O)NCc3ccco3)n2)c1,-6%,-14%,-3%
CCOc1ccccc1NC(=O)c1c(NCc2ccc(C)o2)sc2c1CCC(C)C2 (configuration not stated),4%,.,2%
CC(=O)Nc1nonc1-c1nnc(SCc2cccc(Br)c2)n1C,1%,.,7%
O=C(/C=C/c1ccco1)Nc1ccccc1N1CCOCC1,20µM*,-25%,?
COc1cc(C(=O)NCC(c2cccs2)S(=O)(=O)c2ccc(F)cc2)cc(OC)c1OC (configuration not stated),-20%,.,-3%
CCOc1ccc(C2CC(=O)n3nc(-c4ccc(C)cc4)nc3S2)cc1 (configuration not stated),7%,.,2%
COCCNC(=O)c1ccc(CS(=O)(=O)c2c(Cl)cccc2Cl)o1,50µM*,-42%,-6%
SMILES,Sm TGR inh,AmpC inh no detg,AmpC detergent
O=C(C1=C[C@@H](c2ccc3c(c2)OCO3)C[C@@H](OCCCCO)O1)N1CCN(Cc2ccc3c(c2)OCO3)CC1,-34%,228%,6%
Cc1ccc(CCNC(=O)c2cc3cc(S(=O)(=O)N4CCCCC4)ccc3n2C)cc1,-2%,.,7%
COc1ccc(Br)cc1CNC(=O)c1cnc2sc(N3CCCCCC3)nn2c1=O,-1%,.,-5%
Cc1ccc(S(=O)(=O)N2CCSC2c2ccco2)cc1 (configuration not stated),45µM*,-41%,?
CCOC(=O)Cc1csc(NC(=O)CCS(=O)(=O)Cc2ccccc2)n1,20µM*,0%,-5%
Cc1ccc(C(=O)N2CCc3cc(CNC(=O)c4ccccc4F)ccc32)cc1,-4%,.,-3%
CN(Cc1ccccc1)C(=O)c1c[nH]c2ccc(S(=O)(=O)Nc3ccccc3F)cc2c1=O,-15%,.,-2%
COc1ccc(CC2=CC(=O)c3ccccc3C2=O)cc1,28µM*,-46%,-7%
O=C(O)/C=C\C(=O)Nc1ccccc1C(=O)NCc1ccccc1,?,-21%,0%
Cc1ccc(/C=C/C(=O)Nc2ncc(C)s2)o1,25µM*,-27%,-1%
Cc1nn(C)c2c1c(C(F)(F)F)cc(=O)n2C(C)C(=O)NCCc1ccc(Cl)cc1 (configuration not stated),-11%,.,1%
CSc1ccc(CCNC(=O)c2ccc(CS(=O)Cc3ccccc3Cl)o2)cc1 (configuration not stated),-20%,62%,0%
O=C(CSc1nc2cc(C(=O)NC3CCCC3)ccc2c(=O)n1CC1CCCO1)c1ccc(F)cc1 (configuration not stated),4%,.,1%
CCCN(CC(=O)Nc1ccccc1C)C(=O)CCl,14µM*,-18%,4%
CCOC(=O)C(=O)Nc1nccs1,.,-26%,-4%
CNC(=O)c1c(NC(=O)/C=C/c2ccccc2Cl)sc2c1CCC2,?,.,9%
O=C(CSC1=N/C(=C/c2ccco2)C(=O)N1c1ccc(OC(F)F)cc1)NC1CCS(=O)(=O)C1 (configuration not stated),40µM*,-12%[11.4 µM],-10%
Cc1ccc(N2C(=O)NC(=O)/C(=C\c3cc(C)n(-c4cc(C(=O)O)cc(C(=O)O)c4)c3C)C2=O)cc1,7.9µM*,-24%,1%
C/C(CC(=O)Nc1ccc2c(c1)OCO2)=N\NC(=O)c1ccc(N)cc1,40µM*,77%,3%
COc1cccc(CN2CCNC(=O)C2CC(=O)N2CCOc3ccccc3C2)c1OC (configuration not stated),-4%,-15%,-5%
CCOc1ccccc1CNC(=O)CN1C(=O)CCCc2ccccc21,-2%,.,17%
CCC(=O)N1CCc2cc(S(=O)(=O)NCCC(=O)NCc3ccc(C)cc3)ccc21,4%,.,-2%
COc1cccc(-c2nc(CS(=O)(=O)CC(=O)NC3CCCCC3C)c(C)o2)c1 (configuration not stated),40µM*,56%,?
C/C(=N\Nc1nc(C)c(C)s1)c1ccc([N+](=O)[O-])cc1,22µM*,-17%,?
CCCOc1ccc(N2C(=O)CC(N(O)c3ccccc3)C2=O)cc1 (configuration not stated),?,-22%,?
SMILES,Sm TGR inh,AmpC inh no detg,AmpC detergent
CN1CCN(CCC(=O)Nc2ccc(Cl)cc2)CC1,-3%,.,0%
CCN(CC)CCNC(=S)Nc1ccc2nc(N3CCCC3)cc(C)c2c1,0%,-21%,3%
CCCCn1c(N)c(N(CCC(C)C)C(=O)c2cc(-c3ccco3)nc3ccccc23)c(=O)[nH]c1=O,-14%,-36%,-5%
COc1ccc(N2CCN(Cc3nc4c(c(=O)[nH]c(=O)n4C)n3Cc3ccccc3)CC2)cc1,-11%,.,-3%
COc1ccc(CNC(=O)C2CCN(S(=O)(=O)N3CCCCC3)CC2)cc1,0%,1%,-12%
CCn1nc(C(=O)N2CCc3ccccc32)c2ccccc2c1=O,1%,20%,?
Cc1ccc(/C=C2\NC(=S)NC2=O)cc1[N+](=O)[O-],1%,-29%,-8%
N#Cc1c(-c2ccccc2)cc(C2CC2)nc1N,7%,0%,1%
NCCCn1cnc2ccccc21,35µM*,-18%,?
Cc1c(-c2ccccc2)nc(N)c(C#N)c1-c1ccco1,35µM*,-27%,4%
